Consider 30 compounds from PubChem BioAssay (EPA / NIEHS).

Test [1] in a line: CCTE_Harrill_HTTr_Viability_MCF7: CCTE's 6-hour Cell Viability Assessment for the High-Throughput Transcriptomics (HTTr) Platform, in MCF-7 cells cultured in DMEM + 10% fetal bovine serum, Harrill Lab (AID 2284010). A digest of the protocol:
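Viability measured through PI dye exclusion by high-content imaging at 6 h post-dosing.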

Test [2] is described as follows: CCTE_Harrill_HTTr_Apoptosis_MCF7: CCTE's 6-hour Apoptosis Assessment for the High-Throughput Transcriptomics (HTTr) Platform, in MCF-7 cells cultured in DMEM + 10% fetal bovine serum, Harrill Lab (AID 2284011). The procedure, abridged:
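MCF-7 (DMEM + 10% FBS), 384-well; 8-pt dilution series, 6 h chemical exposure; caspase-3/7 activation via CellEvent Caspase 3/7 Green, HCI; bidirectional fit vs DMSO.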

Test [3] can be described thus: CCTE_Harrill_HTTr_CellCount_MCF7: CCTE's Cell Proliferation Assessment for the High-Throughput Transcriptomics (HTTr) Platform, Harrill Lab (AID 2284012; active = hit-call score of the fitted dose curve at least 0.9, where 1 is the maximum;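 note: count of Hoechst-stained nuclei per well by high-content imaging in MCF-7 cells; cells exposed to compound for six hours; intended direction is loss of nuclei count meaning fewer cells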). A digest of the protocol: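 Nuclei counting (Hoechst, high content imaging) in MCF-7 after a 6 h treatment at eight concentrations. Activity fitted bidirectionally, DMSO as negative control.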

Each structure is given as a SMILES string. Results filed as inconclusive are left out. Calls of active or inactive are those of the source. Rule for the calls, unless noted: active = hit-call score of the fitted dose curve at least 0.9, where 1 is the maximum; inactive = score below 0.9.

In the case of `Brc1ccc(Oc2ccc(Br)cc2Br)cc1`, the outcome in test [1], in test [2] and in test [3] was inactive.
`NS(=O)(=O)O`: the result in test [1] and in test [2] was inactive.
For `Nc1ccn([C@@H]2O[C@H](CO)[C@@H](O)C2O)c(=O)n1` (some centres undefined), the result in test [1], in test [2] and in test [3] was inactive.
Take `O=c1cc(-c2ccccc2)oc2ccc3ccccc3c12`: the outcome in test [1], in test [2] and in test [3] was inactive.
`C=Cc1ccc(O)c(OC)c1`: the outcome in test [1], in test [2] and in test [3] was inactive.
Regarding `CCCCCCCCC(C)=O`, the result in test [1], in test [2] and in test [3] was inactive.
Consider `c1cnc2c(c1)ccc1cccnc12`, for which the outcome in test [1], in test [2] and in test [3] was inactive.
Turning to `CNNCc1ccc(C(=O)NC(C)C)cc1`, the outcome in test [1], in test [2] and in test [3] was inactive.
`Cc1cccc2c1ccc1ccccc12`: the result in test [1], in test [2] and in test [3] was inactive.
With `CC(C)c1c(C(=O)Nc2ccccc2)c(-c2ccccc2)c(-c2ccc(F)cc2)n1CC[C@@H](O)C[C@@H](O)CC(=O)O`, the result in test [1], in test [2] and in test [3] was inactive.
For `CC(=O)Nc1ccc(S(N)(=O)=O)cc1`, the outcome in test [1], in test [2] and in test [3] was inactive.
Regarding `CC(C)(C)C1CCCCC1O` (centres undefined), the outcome in test [1], in test [2] and in test [3] was inactive.
As to `CCCCCCCCCCCC[N+](C)(C)Cc1ccccc1`, the AC50 in test [1] is 68.8 µM (active); in test [2], 70.8 µM (active); in test [3], 70.3 µM (active).
Take `Cn1sccc1=O`: the result in test [1], in test [2] and in test [3] was inactive.
Turning to `CCCCCCCCCCCCCCC`, the result in test [1], in test [2] and in test [3] was inactive.
Turning to `CC(C)(C)c1ccc(O)c(O)c1`, the outcome in test [1], in test [2] and in test [3] was inactive.
Take `CC(C)(c1ccc(Oc2ccc(N)cc2)cc1)c1ccc(Oc2ccc(N)cc2)cc1`: the outcome in test [1], in test [2] and in test [3] was inactive.
As for `CC1CCC(CO)CC1` (centres undefined), the outcome in test [1], in test [2] and in test [3] was inactive.
For the compound `O=C(NO)c1ccccc1`, the outcome in test [1], in test [2] and in test [3] was inactive.
As for `CS(=O)(=O)c1ccc([C@@H](CC2CCCC2)C(=O)Nc2cnccn2)cc1Cl`, the outcome in test [1], in test [2] and in test [3] was inactive.
Consider `CCCCC(CC)C(=O)O` (centres undefined), for which the outcome in test [1], in test [2] and in test [3] was inactive.
Regarding `Cc1[nH]nc2c1N=C(c1ccccc1Cl)c1cc([N+](=O)[O-])ccc1N2`, the outcome in test [1], in test [2] and in test [3] was inactive.
In the case of `Cc1cncc(C)c1`, the result in test [1], in test [2] and in test [3] was inactive.
For the compound `CCCCCC(C)OC(=O)COc1ccc(Cl)c2cccnc12` (centres undefined), the outcome in test [1], in test [2] and in test [3] was inactive.
In the case of `CCCCCCCCCCCC(=O)O`, the result in test [1], in test [2] and in test [3] was inactive.
Regarding `O=C(O)C(=O)O`, the result in test [1], in test [2] and in test [3] was inactive.
On to `CC(C)(C)c1ccc(CCC=O)cc1`, for which the result in test [1], in test [2] and in test [3] was inactive.
As to `CCCCCCCCCCCCOS(=O)(=O)O`, the result in test [1], in test [2] and in test [3] was inactive.
In the case of `C[C@]12CC[C@@H]3c4ccc(O)cc4CC[C@H]3[C@@H]1CC[C@@H]2OC(=O)CCC1CCCC1`, the outcome in test [1], in test [2] and in test [3] was inactive.
On to `CCCCCCCCCCCCCCCCCC[N+](C)(C)Cc1ccccc1`, for which the outcome in test [1], in test [2] and in test [3] was inactive.

One may read the AC50 as the concentration giving half of the maximal activity seen.
